# Where “and” joins values, the source holds several entries; their conditions need not be identical. Equal entries are not always repeated.
# Assays:
# [1] = biological target: RAC-alpha serine/threonine-protein kinase (Homo sapiens) (UniProt P31749); conditions: at 0.1 µM
# [2] = biological target: RAC-alpha serine/threonine-protein kinase (Homo sapiens) (UniProt P31749); conditions: at 1 µM
# [3] = biological target: RAC-beta serine/threonine-protein kinase (Homo sapiens) (UniProt P31751); conditions: at 0.1 µM
# Chain of RAC-beta serine/threonine-protein kinase (Homo sapiens) (P31751 whole entry): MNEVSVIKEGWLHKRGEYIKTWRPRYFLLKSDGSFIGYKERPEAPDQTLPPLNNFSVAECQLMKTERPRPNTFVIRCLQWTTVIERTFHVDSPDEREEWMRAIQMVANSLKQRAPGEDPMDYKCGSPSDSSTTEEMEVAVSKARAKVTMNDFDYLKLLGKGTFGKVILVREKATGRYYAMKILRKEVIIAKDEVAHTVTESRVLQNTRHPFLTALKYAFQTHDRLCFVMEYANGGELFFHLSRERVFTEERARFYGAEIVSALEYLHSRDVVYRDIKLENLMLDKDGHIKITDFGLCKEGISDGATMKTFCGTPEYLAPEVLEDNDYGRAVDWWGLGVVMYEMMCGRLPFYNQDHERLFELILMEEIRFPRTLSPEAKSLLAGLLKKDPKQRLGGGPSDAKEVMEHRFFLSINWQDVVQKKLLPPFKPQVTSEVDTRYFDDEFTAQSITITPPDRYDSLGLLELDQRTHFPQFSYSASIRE
# [4] = biological target: RAC-beta serine/threonine-protein kinase (Homo sapiens) (UniProt P31751); conditions: at 1 µM
# [5] = biological target: RAC-gamma serine/threonine-protein kinase (Homo sapiens) (UniProt Q9Y243); conditions: at 0.1 µM
# Chain of RAC-gamma serine/threonine-protein kinase (Homo sapiens) (Q9Y243 whole entry): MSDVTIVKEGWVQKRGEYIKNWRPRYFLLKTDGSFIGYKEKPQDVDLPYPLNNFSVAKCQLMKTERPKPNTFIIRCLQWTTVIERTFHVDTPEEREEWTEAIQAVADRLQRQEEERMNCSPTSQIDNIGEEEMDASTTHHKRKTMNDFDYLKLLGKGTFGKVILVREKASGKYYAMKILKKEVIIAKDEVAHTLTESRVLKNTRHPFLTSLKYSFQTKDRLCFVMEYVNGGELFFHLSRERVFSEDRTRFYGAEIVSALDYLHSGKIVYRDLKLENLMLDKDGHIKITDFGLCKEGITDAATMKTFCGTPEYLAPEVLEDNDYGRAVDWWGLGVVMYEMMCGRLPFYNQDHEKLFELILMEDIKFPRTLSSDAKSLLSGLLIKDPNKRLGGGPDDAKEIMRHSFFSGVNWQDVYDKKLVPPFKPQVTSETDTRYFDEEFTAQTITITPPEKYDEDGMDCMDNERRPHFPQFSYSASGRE
# [6] = biological target: RAC-gamma serine/threonine-protein kinase (Homo sapiens) (UniProt Q9Y243); conditions: at 1 µM
# [7] = biological target: G protein-coupled receptor kinase 6 (Homo sapiens) (UniProt P43250); conditions: at 0.1 µM
# Chain of G protein-coupled receptor kinase 6 (Homo sapiens) (P43250 whole entry, looked up): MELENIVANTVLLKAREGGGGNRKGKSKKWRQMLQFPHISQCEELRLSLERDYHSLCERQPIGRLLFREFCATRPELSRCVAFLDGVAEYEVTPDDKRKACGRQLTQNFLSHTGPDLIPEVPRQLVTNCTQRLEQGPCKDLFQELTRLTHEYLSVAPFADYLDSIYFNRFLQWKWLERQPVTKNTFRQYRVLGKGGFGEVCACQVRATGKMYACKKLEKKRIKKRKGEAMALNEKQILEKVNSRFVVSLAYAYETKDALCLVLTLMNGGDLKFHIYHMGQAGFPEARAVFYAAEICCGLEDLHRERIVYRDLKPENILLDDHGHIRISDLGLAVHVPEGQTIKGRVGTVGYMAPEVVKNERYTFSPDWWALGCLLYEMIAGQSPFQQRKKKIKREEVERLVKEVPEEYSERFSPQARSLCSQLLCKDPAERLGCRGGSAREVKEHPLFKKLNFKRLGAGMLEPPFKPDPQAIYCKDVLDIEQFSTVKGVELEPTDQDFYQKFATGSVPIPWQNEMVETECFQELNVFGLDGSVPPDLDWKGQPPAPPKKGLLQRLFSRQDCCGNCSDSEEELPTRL
# [8] = biological target: G protein-coupled receptor kinase 6 (Homo sapiens) (UniProt P43250); conditions: at 1 µM
# [9] = biological target: T1, Rhodopsin kinase GRK7 (Homo sapiens) (UniProt Q8WTQ7); conditions: at 0.1 µM
# T1 sequence (whole entry): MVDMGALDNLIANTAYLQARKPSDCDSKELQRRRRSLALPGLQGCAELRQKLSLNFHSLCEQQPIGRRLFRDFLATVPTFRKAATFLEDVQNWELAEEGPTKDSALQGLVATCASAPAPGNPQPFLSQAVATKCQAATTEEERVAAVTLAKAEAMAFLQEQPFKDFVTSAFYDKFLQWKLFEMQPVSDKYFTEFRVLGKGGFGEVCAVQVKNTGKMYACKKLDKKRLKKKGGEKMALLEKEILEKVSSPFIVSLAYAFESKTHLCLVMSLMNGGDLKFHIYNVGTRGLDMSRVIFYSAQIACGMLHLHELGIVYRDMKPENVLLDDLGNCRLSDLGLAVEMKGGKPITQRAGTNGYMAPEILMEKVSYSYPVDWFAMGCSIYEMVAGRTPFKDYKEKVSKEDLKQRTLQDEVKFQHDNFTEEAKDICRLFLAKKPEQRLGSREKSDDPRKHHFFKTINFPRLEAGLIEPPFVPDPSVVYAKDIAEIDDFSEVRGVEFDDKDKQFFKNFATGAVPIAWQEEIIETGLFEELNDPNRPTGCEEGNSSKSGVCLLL
# [10] = biological target: T1, Rhodopsin kinase GRK7 (Homo sapiens); conditions: at 1 µM
# Chain of RAC-alpha serine/threonine-protein kinase (Homo sapiens) (P31749 whole entry): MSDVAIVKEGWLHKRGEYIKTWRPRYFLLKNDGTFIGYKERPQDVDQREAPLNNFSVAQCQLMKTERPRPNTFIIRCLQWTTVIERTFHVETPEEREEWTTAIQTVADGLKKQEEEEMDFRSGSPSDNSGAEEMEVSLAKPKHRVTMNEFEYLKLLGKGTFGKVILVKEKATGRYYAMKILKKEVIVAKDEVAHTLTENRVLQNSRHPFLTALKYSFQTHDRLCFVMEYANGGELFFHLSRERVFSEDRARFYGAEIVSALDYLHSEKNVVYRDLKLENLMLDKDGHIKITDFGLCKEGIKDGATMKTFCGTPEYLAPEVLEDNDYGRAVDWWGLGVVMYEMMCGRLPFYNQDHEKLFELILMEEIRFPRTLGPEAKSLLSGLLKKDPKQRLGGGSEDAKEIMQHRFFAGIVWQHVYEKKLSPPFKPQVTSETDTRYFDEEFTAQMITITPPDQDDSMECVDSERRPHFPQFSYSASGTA
SMILES,inhibition [1],inhibition [2],inhibition [3],inhibition [4],inhibition [5],inhibition [6],inhibition [7],inhibition [8],inhibition [9],inhibition [10]
CC1=C(C(=O)Nc2ccc3[nH]ncc3c2)C(c2ccc(F)cc2)N=C(c2ccc(C(F)(F)F)nc2)N1 (stereo not given),0.83%,1.06%,1.39%,1.43%,1.44%,1.68%,3.1%,-2.54%,0.19%,-2.93%
Cc1nnc(-c2cccc(-c3ccc(C(=O)NCC4CC4)cc3)c2)o1,0.55%,1.35%,2.63%,1.84%,1.35%,1.48%,3.35%,10.4%,6.78%,6.04%
Cc1ccc(-c2cc3c(NC(=O)C4CC4)ncnc3o2)cc1,0.96%,1.39%,1.6%,1.7%,3.51%,2.62%,3.77%,-1.16%,4%,1.88%
COc1ccccc1-c1cc(/C=C2\C(=O)Nc3ncc(Br)cc32)cc(Br)c1O,0.67%,0.15%,1.96%,2.36%,1.93%,0.61%,5.35%,30.3%,28.7%,57.2%
CS(=O)(=O)CCNCc1ccoc1-c1ccc2ncnc(Nc3ccc(OCc4ccccc4)cc3)c2c1,-0.19%,0.18%,-0.24%,0.41%,-0.09%,2.03%,0.69%,1.77%,4.11%,-0.84%
CNC(=O)c1ncccc1Nc1nc(Nc2cc3c(cc2OC)CCCN3C(=O)CN(C)C)nc2[nH]ccc12,1.11%,1.38%,2.81%,2.14%,2.74%,1.71%,14.5%,56.7%,16.9%,50.4%
CS(=O)(=O)Nc1ccc(-c2cc(-c3ccccc3)cc(C(N)=O)c2N)cc1,0.58%,-0.28%,0.22%,1.28%,-0.36%,2.53%,1.1%,1.69%,7.08%,1.49%
Fc1cccc(COc2ccc(Nc3ncncc3C#Cc3ccccc3)cc2Cl)c1,0.45%,1.07%,1.28%,1.61%,0.72%,1.12%,7.01%,9.97%,5.2%,9.23%
FC(F)(F)CNc1nccc(-c2cnn3ncccc23)n1,0.05%,0.65%,1.43%,0.42%,0.5%,1.33%,-2.66%,-0.41%,3.21%,0.87%
Nc1ncnc2occ(-c3ccc(NC(=O)Nc4cc(C(F)(F)F)ccc4F)cc3)c12,0.73% and -2.6%,0.58% and -1.87%,1.35% and -1.97%,0.45% and -2.44%,1.41% and -1.65%,1.58% and 0.37%,0.64% and -1.58%,-4.06% and -1.29%,0.46% and 3.18%,-5.44% and -7.01%
CCS(=O)(=O)c1ccc(OC)c(Nc2ncc(-c3cccc(F)c3)o2)c1,0.91%,0.05%,0.44%,3.48%,2.02%,8.05%,4.17%,2.93%,9.79%,3.77%
COc1cc(N2CCN(C(C)C)CC2)ccc1Nc1nc(Nc2cccc3ncccc23)c2cc[nH]c2n1,-0.64%,-0.94%,-0.9%,-0.32%,0.92%,0.55%,-0.14%,-0.02%,-2.45%,0.29%
CNC(=O)c1sc(-n2cnc3cc(OC)c(OC)cc32)cc1OCc1ccccc1C(F)(F)F,0.98%,0.75%,0.84%,2.06%,1.19%,2%,0.06%,-0.11%,4.78%,3.47%
COc1cc2c(cc1Nc1nc(Nc3cccc(F)c3C(N)=O)c3cc[nH]c3n1)N(C(=O)CN1CCN(C(C)C)CC1)CC2,0.64%,1.39%,1.31%,3.18%,1.35%,3.89%,7.5%,26.5%,6.57%,18.7%
NS(=O)(=O)c1ccc(N/N=C2\C(=O)Nc3ccc(C(=O)NCc4ccncc4)cc32)cc1,1.33%,1.28%,2.42%,1.92%,1.54%,1.99%,5.6%,21.9%,2.04%,6.72%
CC1(C)CC(n2cnc(-c3ccc(F)cc3)c2-c2ccnc(N)n2)CC(C)(C)N1,-0.24%,0.14%,-0.58%,0.6%,0.06%,-0.35%,0.95%,2.33%,-0.49%,-1.38%
